# Screens deposited in PubChem by National Center for Advancing Translational Sciences (NCATS).
# HCMV antiviral – human cytomegalovirus inhibition; activity change, negative = inhibition, % at 57.5 µM; 410,000 tested, 4.5% active; AID 1259415; HFF cells, HCMV-luciferase reporter, 72 h; hits give low values; in the data active = activity change below about -60%; inconclusive = no clear call, values can overlap the other calls; inactive = above about -39%
#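 Compounds were evaluated in HFFs infected with an HCMV luciferase reporter virus (MOI 1 PFU/cell). Luciferase in lysates collected 72 h post infection served as the replication measure.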
# Giardia FBPA inh – Giardia lamblia aldolase inhibition | A8B2U2 | purified Giardia FBPA | Potency, µM (top dose mostly 59.6 µM), without a hit: at the highest dose activity, negative = inhibition, usual class: inhibitors | 290,000 tested, 0.71% active | AID 2451; note: potency is the fitted concentration of half-maximal effect; nearly all actives have a fitted effect of over 55% in size
# Target sequence (A8B2U2 whole entry, looked up): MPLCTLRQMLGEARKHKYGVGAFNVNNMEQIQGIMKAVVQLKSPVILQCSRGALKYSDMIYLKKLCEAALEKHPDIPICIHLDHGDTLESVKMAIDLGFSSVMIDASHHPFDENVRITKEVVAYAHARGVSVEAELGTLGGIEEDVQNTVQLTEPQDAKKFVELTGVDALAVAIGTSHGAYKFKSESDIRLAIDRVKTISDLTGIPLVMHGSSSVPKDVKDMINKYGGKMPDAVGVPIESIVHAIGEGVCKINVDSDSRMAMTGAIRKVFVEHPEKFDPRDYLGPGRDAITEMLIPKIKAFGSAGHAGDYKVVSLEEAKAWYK
#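 40 nM FBPA preincubated 10 min at RT with compound (up to 57.5 uM final), then substrate plus GAPDH/TPI/NAD/arsenate coupling and diaphorase/resazurin added. Fluorescence read after 20 min at RT, 525/598 nm.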
# LASV entry inh – inhibitors of Lassa virus binding or cell entry | Lassa virus pseudotype entry inhibition, cell reporter | Potency, µM (top dose mostly 37.9 µM), for inactives: top-dose activity change, negative = inhibition, usual class: inhibitors | 300,000 tested, 1.2% active | AID 540256; calls by dose curve; tested in HEK293 cells; note: potency is the fitted concentration of half-maximal effect; nearly all actives have a fitted effect of over 50% in size
# FMDV inh – antivirals against foot and mouth disease virus; AID 1159524; Potency, µM (doses to about 57.9 µM), without a hit: at the highest dose activity change, negative = inhibition, actives largely listed as inhibitors; FMDV antiviral cell-based qHTS; 410,000 tested, 1.2% active; calls by dose curve; tested in HEK293T cells; note: read-out not given here; potency is the fitted concentration of half-maximal effect; nearly all actives have a fitted effect of over 45% in size
# Marburg entry inh – Marburg virus entry inhibition; Marburg virus pseudotyped entry inhibition, cell reporter; AID 540276; Potency, µM (doses to about 37.8 µM), without a hit: at the highest dose activity change, negative = inhibition, actives largely listed as inhibitors; 300,000 tested, 1.8% active; calls by dose curve; tested in HEK293 cells; note: potency is the fitted concentration of half-maximal effect
# HCV inh – inhibitors of hepatitis C virus infection | AID 651820 | Huh7.5.1 HCVcc-Cre infection, luciferase reporter, 44 h | 340,000 tested, 3.4% active | Potency, µM (titrated, usually from 41.8 µM), without a hit: top-dose activity change, negative = inhibition, usual class: inhibitors; note: potency is the fitted concentration of half-maximal effect
#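 Whole-lifecycle infectious HCVcc-Cre system; cells 1,000/well, compound then virus (~0.5 moi) added 4 h after plating, 44 h culture. Luciferase read 15 sec following 15 min substrate incubation, room temp.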
# * = called active by the depositor; ? = inconclusive; · = no result shown; [ ] = another dose, or the depositor's remark. Shown are actives, neighbours in structure and some others; about 8.3% of the full set was active somewhere. Unless noted, calls come from the whole dose curve; as a rule, active = well fitted curve in the direction sought with a large enough effect; inconclusive = small, poorly fitted or top-dose-only effect, or another doubt; inactive = no such curve, though single readings can be large; an effect the other way counts as inactive or inconclusive. % is set by controls: 0 for no effect and ±100 for the full control effect.
SMILES,HCMV antiviral,Giardia FBPA inh,LASV entry inh,FMDV inh,Marburg entry inh,HCV inh
O=C1c2ccccc2NC(c2ccc(Br)s2)N1O (centres undefined),-75*,·,·,3%,·,?
Cc1cccc(C(=O)NNC(=O)c2ccc(S(=O)(=O)N3CCOCC3)cc2)c1,-75*,-2%,?,-3%,?,18%
COc1cc2c(c(OC)c1OC)-c1ccc(O)cc1[C@@H](NC(C)=O)CC2,-78*,·,·,7%,·,-10%
Cc1cc(C)c(NC(=S)NCC2CCN(C(C)c3ccccc3)C2)c(C)c1 (centres undefined),?,2µM*,-2%[46.1 µM],-14%,?,-4%
COc1ccc(Cn2cc(C(=O)c3ccc(OC)cc3)c(=O)c3cc4c(cc32)OCCO4)cc1,?,·,?,-12%,-17%[46.1 µM],·
O=C(Nc1cc(Sc2ccccn2)cc([N+](=O)[O-])c1)c1ccc([N+](=O)[O-])cc1,-29,-10%,?,22µM*,?,?
COc1ccc(CNC(=O)c2cc3cc(S(=O)(=O)N4CCCCC4)ccc3n2C)c(OC)c1,9,·,?,-27%,·,·
CCCn1c(-c2ccc(F)cc2)nc2c(N3CCN(C)CC3)nc(C)nc21,·,2%,·,·,·,·
O=c1c2ccccc2nc(-c2ccco2)n1Cc1ccccc1,102,-3%,0%,38%,18%,5%
Cc1ccccc1C(=O)c1cccn1CC(=O)NCCC1=CCCCC1,?,2%,-11%,13%,-15%[46.1 µM],-6%
O=S(=O)(c1ccccc1)N1CCC2(CC1)CN(c1ccccn1)C2,·,-5%,·,-16%,·,·
COC(=O)[C@@H]1C[C@@H](NC(=O)c2cccc3c(C)c(C)[nH]c23)CN1Cc1cccc2ccccc12,·,·,·,-2%,·,·
COc1ccc([C@]23Cc4cc(C#N)ccc4[C@H](O2)C2=C(CC4(CCCCC4)OC2=O)O3)cc1,·,·,·,·,1%[14.2 µM],·
CCCNCc1cc(OC)c(OCC(=O)NCCc2ccccc2)cc1Br,-4,-10%,2%,-10%,?,?
COC(=O)/C(=C1/OC(=O)C(c2ccccc2)=C1O)c1ccccc1,·,?,·,28%,·,·
COc1ccc(/C=C/C(=O)CCC(=O)O)cc1,-20,5%,19%,35%,5%[46.1 µM],11%
O=S(=O)(c1ccc(Cl)cc1)N1CCC(N2CCOCC2)CC1,-6,-12%,?,-23%,20%,-17%
CCn1ccnc1CN(C)Cc1cn[nH]c1-c1ccc(OC)c(F)c1,-72*,0%,14%[46.1 µM],-15%,8%[46.1 µM],11%
COc1cc(C2CC(=O)Nc3cc4c(cc32)OCCO4)cc(Br)c1OC (centres undefined),-81*,·,?,-15%,?,·
Cc1ccn(-c2n[nH]c(C)c2[N+](=O)[O-])n1,-14,-10%,10%,-21%,?,4%
Cc1ccc(Nc2nc(N)nc(CCl)n2)c(C)c1,-103*,2%,·,16%,·,0.5µM*
ClCCn1cnc2c(SCc3ccccc3Cl)ncnc21,-76*,·,?,10%,?,-16%
O=C(Cn1c(=O)c2cc(Cl)ccc2n2nncc12)Nc1ccccc1,8,·,-4%[46.1 µM],-3%,2%[46.1 µM],·
COC(=O)C1=C(C)N(Cc2cccc(C(F)(F)F)c2)C(=NCc2cc(OC)c(OC)c(OC)c2)NC1CCc1ccccc1 (centres undefined),37,·,·,·,·,·
CCOC(=O)c1cc2c(ccn2-c2ccc(F)cc2)n1CC(=O)N1CCN(C(=O)c2ccco2)CC1,-21,-5%,9.2µM*,6%,3%,?
SMILES,HCMV antiviral,Giardia FBPA inh,LASV entry inh,FMDV inh,Marburg entry inh,HCV inh
O=C(Nc1ccccc1)N1CCC2(CC1)CCN(S(=O)(=O)c1ccccc1)CC2,·,1%,·,-1%,·,·
Cc1cc(SCC#N)n2nc(C)c(-c3ccc(Cl)cc3)c2n1,?,0%,-16%,1%,?,?
COCCN(CCOC)c1nc(-c2ccccc2)nc2ccccc12,-36,1%,·,?,·,?
CS(=O)(=O)N1CCc2cc(C(=O)Nc3ccc(C(F)(F)F)cc3)ccc21,-63*,·,?,-9%,14%[46.1 µM],·
Cc1ccc(NC(=O)CCCCCN2C(=O)[C@@H]3Cc4ccccc4CN3C2=O)c(Cl)c1,30,·,·,?,·,13µM*
Cc1cccc(NC(=O)c2cn(-c3ccccc3)nc2-c2ccccc2)c1C,-27,·,3%[46.1 µM],0%,?,·
Cc1cccc(NC(=O)c2ccc([N+](=O)[O-])s2)c1C,-66*,-3%,3%,2%,-37%,?
CCOc1ccc(Br)cc1/C=N/O,3,2%,4%,·,-12%,8.9µM*
Cc1ccc(NC(=O)c2ccc3c(c2)CCN3S(C)(=O)=O)cc1,15,·,·,39%,·,·
CC(C)S(=O)(=O)c1csc(NC(=O)Nc2cc(Cl)ccc2Cl)c1Cl,25,?,?,?,?,13µM*
CCCCn1cc(S(=O)(=O)c2ccc(OC)cc2)c(=O)c2cc(CC)ccc21,-26,·,-20%[46.1 µM],6%,?,·
NC1CCCC[C@H]1N (some centres undefined),·,-10%,·,·,·,·
CCN(CC)Cc1c(O)ccc2c(-c3ccccc3)cc(=O)oc12,13,-3%,-15%,-30%,21%,5%
O=C(Nc1nc2ccc(F)cc2s1)c1ccccn1,-98*,?,?,11µM*,?,?
COc1ccc(C(O)(CCc2ccccc2)CCN2CCCCC2)cc1 (centres undefined),-29,-2%,?,-5%,?,32µM*
Cc1[nH]c2ccccc2c(=O)c1C(=O)/C=C/c1ccccc1,-97*,-5%,·,13µM*,·,11µM*
CCOc1ccccc1NC(=O)c1sc2nc(-c3ccc(OC)cc3)ccc2c1N,-95*,·,?,40%,?,·
Cc1noc(C(=O)NCc2ccccc2)c1Cl,-31,0%,·,0%,·,-7%
COc1cccc(CNC(=O)Cc2ccc(-n3c(=O)[nH]c4ccccc4c3=O)cc2)c1,-97*,5%,?,2%,?,-6%
COc1ccccc1-n1cc(C(=O)NCCN2Cc3ccccc3OC(c3ccsc3)C2)cn1 (centres undefined),·,·,·,-9%,·,·
COC1=CC2C(=O)C(C(c3ccccc3)C2C)C1(O)c1cccc(OC)c1 (centres undefined),·,·,·,·,15%[14.2 µM],·
COC(=O)c1cn([C@@H]2C[C@@H](C(=O)Nc3cccc(SC)c3)N(C3CCCCCC3)C2)nn1,·,·,·,-12%,·,·
